PLC-beta3 inh: inhibitors of human phospholipase C beta3 | Purified PLC-beta3, fluorogenic substrate, fluorescence | inhibition, % at 12.2 µM | 370,000 compounds, 0.18% hits | AID 720704; in the data active = inhibition above about 11%
ADAM10 inh: ADAM10 inhibition, QFRET primary screen. recombinant ADAM10, EDANS/DABCYL FRET peptide cleavage, 3 h. inhibition, % at 7 µM. 370,000 compounds, 0.62% hits. AID 720582;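 active = inhibition above a per-campaign cutoff equal to the mean of compounds falling between control-based bounds plus 3 SD, cut at about 20% in these data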
Rce1 inh: yeast Ras-converting enzyme inhibition; 290,000 compounds, 0.27% hits; calls only; Q03530; yeast membranes, quenched prenylated peptide cleavage fluorescence;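 active = fall in fluorescence gain of 50% or more versus controls, with final raw signal at or below 3038400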
PLCg1 inh: PLC-gamma1 (human) inhibition, primary screen. P19174. purified PLC-gamma1, fluorogenic substrate, fluorescence. inhibition, % at 12.2 µM. 370,000 compounds, 0.84% hits. AID 720700; in the data active = inhibition above about 9.5%
ADAM17 inh: inhibitors of human ADAM17. P78536. inhibition, % at 6.95 µM. recombinant ADAM17, EDANS/DABCYL FRET peptide cleavage. 370,000 compounds, 0.83% hits;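 active = inhibition above the mean of compounds lying between control limits plus 3 SD, set per campaign, cut at about 8.5% in these data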
A number is an active result. A selection: hits, their analogues and other compounds. The true share with any hit is near 2.1%.

How did O=C1N(c2ccccc2)CC2C(c3ccccc3)C(c3ccccc3)N3CCCC123 (configuration not stated) do in these assays?
PLC-beta3 inh: inactive; ADAM10 inh: inactive; PLCg1 inh: inactive; ADAM17 inh: inactive

How did COc1cc(-c2nc3ccccn3c2/N=C/c2cc(OC)c(OC)c(OC)c2)ccc1O do in these assays?
PLC-beta3 inh: inactive; ADAM10 inh: inactive; Rce1 inh: active; PLCg1 inh: inactive; ADAM17 inh: inactive

How did CC1(c2ccncc2)Nc2ccccc2-c2nc3ccccc3n21 (configuration not stated) do in these assays?
PLC-beta3 inh: inactive; ADAM10 inh: inactive; Rce1 inh: active; PLCg1 inh: inactive; ADAM17 inh: inactive

What do the screens show for `COc1ccccc1N(CC(=O)N(C)Cc1ccccc1)S(=O)(=O)c1cccs1`?
PLC-beta3 inh: inactive; ADAM10 inh: inactive; PLCg1 inh: inactive; ADAM17 inh: inactive

Results for COC(=O)C(Cc1ccc(OC(=O)c2ccc(C)cc2)cc1)N1Cc2ccccc2C1=O (configuration not stated) ?
Rce1 inh: inactive

How did Cc1cc(N)c2cc(NC(=O)/C=C/c3ccccc3Cl)ccc2n1 do in these assays?
Rce1 inh: active

How did COC(=O)[C@@]12C[C@@H](CC(=O)N3CCN(C(=O)c4ccco4)CC3)C(=O)N(CCc3ccc(OC)c(OC)c3)C1=CCC(C)(C)C2 do in these assays?
PLC-beta3 inh: inactive; ADAM10 inh: inactive; PLCg1 inh: inactive; ADAM17 inh: inactive

How did O=C(OCC(=O)N1CCc2ccccc21)[C@@H]1CC(O)CN1S(=O)(=O)c1ccc(Cl)cc1 (some centres not stated) do in these assays?
PLC-beta3 inh: inactive; ADAM10 inh: inactive; PLCg1 inh: inactive; ADAM17 inh: inactive

Results for O=C(Cc1noc2ccccc12)Nc1ccc(Cl)cc1 ?
PLC-beta3 inh: inactive; ADAM10 inh: inactive; Rce1 inh: inactive; PLCg1 inh: inactive; ADAM17 inh: inactive

What do the screens show for `COc1ccc(NS(=O)(=O)c2ccc3oc(=O)c4[nH]c(=O)c(=O)n(C)c4c3c2)cc1`?
PLC-beta3 inh: inactive; ADAM10 inh: inactive; Rce1 inh: active; PLCg1 inh: inactive; ADAM17 inh: inactive

Results for Cc1cc(NS(=O)(=O)c2ccccc2)c([N+](=O)[O-])cc1C ?
PLC-beta3 inh: inactive; ADAM10 inh: inactive; Rce1 inh: active; PLCg1 inh: inactive; ADAM17 inh: inactive

What do the screens show for `Cc1oc2cc([N+](=O)[O-])c(O)c([N+](=O)[O-])c2c1C(=O)c1ccc(Cl)cc1`?
PLC-beta3 inh: 11.1; ADAM10 inh: inactive; Rce1 inh: inactive; PLCg1 inh: 10.4; ADAM17 inh: inactive

What do the screens show for `COc1cccc(N(C(=O)Cn2nnc(-c3ccc(C)cc3)n2)C(C(=O)NC(C)(C)C)c2c[nH]c3ccccc23)c1` (configuration not stated)?
PLC-beta3 inh: inactive; ADAM10 inh: 23; Rce1 inh: inactive; PLCg1 inh: inactive; ADAM17 inh: 12

Results for CCc1ccc(Nc2n[n+](-c3ccccc3)c(/C=C/c3ccccc3)s2)cc1 ?
Rce1 inh: active

How did COc1ccc(CCN(C)C(=O)c2ccc(S(=O)(=O)Nc3ccccc3C)cc2)cc1OC do in these assays?
PLC-beta3 inh: inactive; ADAM10 inh: inactive; Rce1 inh: active; PLCg1 inh: inactive; ADAM17 inh: inactive

Results for O=C(O)CCc1nc2ccccc2n(CCc2ccccc2)c1=O ?
PLC-beta3 inh: inactive; ADAM10 inh: inactive; Rce1 inh: inactive; PLCg1 inh: inactive; ADAM17 inh: inactive

Results for CC(C)c1c(C(=O)N/N=C/c2ccsc2)nnn1-c1nonc1N ?
PLC-beta3 inh: inactive; ADAM10 inh: inactive; Rce1 inh: active; PLCg1 inh: inactive; ADAM17 inh: inactive

What do the screens show for `Cc1nc(CN2CCCCC2)cc(=O)[nH]1`?
PLC-beta3 inh: inactive; ADAM10 inh: inactive; Rce1 inh: inactive; PLCg1 inh: inactive; ADAM17 inh: inactive

Results for CC(=O)Nc1ccc(C=NNc2ccc(S(=O)(=O)Nc3ccccc3C(=O)O)cc2[N+](=O)[O-])cc1 ?
PLC-beta3 inh: inactive; ADAM10 inh: inactive; PLCg1 inh: 11; ADAM17 inh: inactive

Results for C[C@H](NC(=O)c1ccco1)C(=O)NNC(=O)COc1cccc(C(F)(F)F)c1 ?
PLC-beta3 inh: inactive; ADAM10 inh: inactive; PLCg1 inh: inactive; ADAM17 inh: inactive

Results for Nc1nnc(-c2ccncc2)s1 ?
PLC-beta3 inh: inactive; ADAM10 inh: inactive; Rce1 inh: active; PLCg1 inh: inactive; ADAM17 inh: inactive

How did C[C@H](CO)N1C[C@H](C)[C@@H](CN(C)Cc2ccc(C(=O)O)cc2)OCCCC[C@H](C)Oc2ccc(NC(=O)CCC(F)(F)F)cc2C1=O do in these assays?
PLC-beta3 inh: inactive; ADAM10 inh: inactive; PLCg1 inh: inactive; ADAM17 inh: inactive

Screens deposited in PubChem BioAssay by several laboratories.
